Screen size: about 290,000 compounds; about 3,000 (1%) were called active. No stated cut-off is given here; in the data, active means inhibition mostly above about 36% (no sharp cut-off); inactive means mostly below about 34%. The entries come from a sample that favours actives as a whole.
Assay: NOD1 signaling inhibitors, primary screen, cell-based, luminescence, uHTS (AID 1578);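 further: HEK-293T reporter cells stimulated with the NOD1 agonist gamma-tri-DAP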
Details: NOD1-driven NF-kB luciferase reporter cells, at 4 µM, stronger effect = higher value

inhibition, inactive:
C=CCOc1c(CNc2ccc(C(=O)O)cc2)cccc1OC -2.4%, O=C(NCC1CC1)NC(=O)c1c(F)cccc1Cl -15.8%, CCC(C)NC(=O)c1cc(Cl)c(NC(=O)C2=C(C)OCCS2)cc1OC (stereo not given) -9.8%, CC1(C)CC(N2CCCC2)=CC(=[N+]2CCCC2)C1 27.8%, CC(=O)Nc1nc(-c2ccccc2)c(-c2ccccc2)o1 -5.3%, COc1ccc(CCn2c(C)cc(C(=O)CSc3nnnn3-c3ccccc3)c2C)cc1OC -55.4%, Cc1ccc(NC(=O)CN(C)CC(=O)Nc2c(C)cccc2C)c(Br)c1 -5.8%, CC(=O)NCc1ccc(C(=O)CCl)cc1 -4%, O=C(Nc1ccc(F)cc1F)c1ccc2ncsc2c1 -38%, CCc1ccccc1NC(=O)CCC(=O)N1CCSc2ccccc21 -3%, O=C(/C=C/c1ccccc1Br)c1ccc2c(c1)OCO2 -20%, CN1C(=O)/C(=C\c2ccccc2)Sc2ccc(C(=O)N3CCN(c4ccccn4)CC3)cc21 46.8%, Cc1nc2cc(NC(=O)N3CC4(C)CC3CC(C)(C)C4)ccc2n1C (stereo not given) -31.3%, O=C(C1=NN[C@@H]2C(=O)N(c3cccc(F)c3)C(=O)[C@H]12)c1ccc2ccccc2n1 -47%, Cc1ccc(NC(=O)c2cc3c(s2)CCCC3)cc1 -69.9%, O=[N+]([O-])c1cc(C(F)(F)F)ccc1Sc1ccccn1 -1.5%, Cc1ccc(C(=O)NS(=O)(=O)c2ccc(C)cc2)cc1 -2.7%, CN1C/C(=C/c2ccsc2)C(=O)/C(=C/c2ccsc2)C1 -44.5%, COc1ccc(-c2nn(-c3ccccc3)cc2C(=O)O)cc1 18.9%, CCc1nc(SCc2ccccc2C#N)n[nH]1 -30.4%, Cc1cccc(C)c1NC(=O)CCCN1C(=O)C(c2ccccc2)Oc2cccnc21 (stereo not given) -12.2%, COc1cc(SC)ccc1C(=O)Nc1nccs1 -52.4%, CC(=O)c1ccc(OCc2cc(C(=O)NC3CCCCC3)no2)cc1 -46.8%, CCC(CC)C(=O)N1c2ccc(F)cc2CCC1C (stereo not given) 8%, COc1ccc(/C=C2\N=C(SC)N(C)C2=O)cc1 3.7%, CCOC(=O)C1=C(C)N(C)C(=S)NC1c1ccc(Cl)cc1Cl (stereo not given) -11.6%, Cc1ccc2cc(NC(=O)CC(CC(=O)O)c3ccccc3)ccc2n1 (stereo not given) -10.4%, O=C(Nc1nccs1)c1ccc(N2CCOCC2)c([N+](=O)[O-])c1 -45.2%, Nc1ncnc(NCc2ccccc2)c1[N+](=O)[O-] 37.6%, CCOC(=O)c1ccc(Nc2c(OCC)c(=O)c2=O)cc1 8%, Cc1nc(NCc2ccc3c(c2)OCO3)c2oc3ccccc3c2n1 15.2%, N=c1c2c(n(Cc3ccc(Br)cc3)c3c1CCC3)CCCC2 39%, Cc1oc(-c2ccccc2Cl)nc1CS(=O)CC(=O)NCc1cccs1 (stereo not given) -13.9%, COC(=O)c1cn(-c2ccccc2)nc1-c1ccccc1 -4.9%, CC(=O)N[C@@H](C)C(=O)N1CCN(S(=O)(=O)c2ccc(Cl)cc2)CC1 -26%, O=C(NC1CCSC1=O)c1ccccc1 (stereo not given) 18.9%, COc1ccc(/C=N/NC(=O)CSc2ccccc2)cc1OC -7.9%, Cc1ccc(S(=O)(=O)Cc2ccc(C(=O)N3CCN(c4cccc(C)c4C)CC3)o2)cc1 27.1%, Cc1cc(C)cc(NC2=C(N)C(=O)c3ccccc3C2=O)c1 -4.5%, Cc1ccc(CN(C(=O)c2ccc([N+](=O)[O-])cc2)C2CCS(=O)(=O)C2)o1 (stereo not given) -50%, Cc1cc(-c2ccc(C)c(S(=O)(=O)NCc3ccc(OC(C)C)cc3)c2)on1 -14.2%, C#CCSc1nnc(-c2c[nH]c3ccccc23)n1C -40.9%, Cc1cc(C)cc(NC(=S)N2CCN(S(=O)(=O)c3ccccc3)CC2)c1 -17.6%, O=C(c1noc2c1CCc1ccccc1-2)N1CCc2ccccc2C1 -25%, CC(C)(C)c1ccc(C(=O)NC(=S)NCc2ccco2)cc1 -11%, Cc1noc2ncnc(N3CCCC3)c12 -13.8%, O=C(c1cc(COc2ccc3ncccc3c2)on1)N1CCCC1 19.1%, O=C(CCCN1C(=O)/C(=C/c2ccccc2Cl)SC1=S)N1CCCC1 18.8%, O=C(Nc1nccs1)c1cn2ccccc2n1 22.8%, CC(=O)c1c(C)nc(-c2ccccc2)nc1NC(=O)C(C)C -18%, Nc1nc(-c2ccccc2)c(N=Nc2cccc3ccccc23)s1 -6.2%, NC(=S)NNc1ccnc2cc(Cl)ccc12 -8.6%, CCCn1c(NCc2ccco2)nc2ccccc21 -16.4%, Cc1nn(Cc2cccc(C(=O)Nn3cc([N+](=O)[O-])cn3)c2)c(C)c1[N+](=O)[O-] 0.9%, Cc1cc2ccccn2c1C(=O)c1ccc(C#N)cc1 2%, O=C(N/N=C/c1ccc([N+](=O)[O-])o1)c1cc2c(ccc3ccccc32)o1 41.1%, O=C(COC(=O)c1ccccc1Br)NCc1ccccc1 -32%, CC(C)CC(C(=O)N1CCc2ccccc2C1)N1C(=O)c2ccccc2C1=O (stereo not given) 5.4%, O=c1/c(=C/c2ccccn2)sc2nc3ccccc3n12 -98.1%, Cc1cccc2cc3c(N)c(C(=O)N4CCOCC4)sc3nc12 -5%, O=C(CN1CCCN(S(=O)(=O)c2ccc(F)cc2)CC1)Nc1c(Cl)cccc1Cl -4.7%, COc1cccc2sc(/N=C/N(C)C)nc12 4.3%, Fc1ccc(-c2noc(-c3ccc4c(c3)CCO4)n2)cc1 -17.4%, CCCCc1c(C)c(C#N)c2nc3ccccc3n2c1NCCN(C)C -4.5%, CCOC(=O)C1CCN(S(=O)(=O)c2c(C)noc2C)CC1 -15.9%, CCCN1C(=O)/C(=C/c2ccc3c(c2)OCO3)NC1=S -29.7%, CCOC(=O)c1c(C)[nH]c(C)c1S(=O)(=O)N(C)CC(=O)NCc1cccc(Br)c1 -19.6%, CCOc1cc(/C=C2/COc3ccccc3C2=O)ccc1OCC(=O)N(C)C 36.8%, Cc1ccccc1C(=O)Nc1c(C)[nH]c(=O)[nH]c1=O -1.1%, NC(=O)c1nnn(-c2ccccc2)c1N -28.7%, CCCn1nnnc1SCC(=O)N1CCCc2ccccc21 -20%, COC(=O)c1cccc(NC(=O)/C(=C\c2ccccc2)NC(=O)c2ccccc2Cl)c1 -35.1%, O=C(Nc1ccccc1)NC1CS(=O)(=O)CC1O (stereo not given) -16.3%, Cc1cccc(-n2ncc3c(N4CCCC4)ncnc32)c1 -40.5%, N#C/C(=N\Nc1ccc(Cl)cc1)C(=O)c1ccccc1 66.9%, O=C(CC1S/C(=N/N=C/c2cccnc2)NC1=O)Nc1ccccc1 (stereo not given) -13.1%, COc1ccccc1NC(=O)c1sc2ncn(Cc3ccc(C)cc3)c(=O)c2c1C -43.8%, CC(=O)Nc1ccc(S(=O)(=O)NCc2nc(-c3ccccc3)no2)cc1 -7.6%, CCOc1ccc(CN(C)C(=O)CCl)cc1 10.8%, COC(=O)CN1C(=S)N(c2ccc(Cl)cc2)C(=O)C1CC(=O)Nc1ccccc1 (stereo not given) -29.4%

inhibition, active:
O=C(CSCC(=O)Nc1ccccc1)N/N=C/c1c(O)ccc2ccccc12 86.4%, O=C(N/N=C(\c1ccccc1)c1ccccn1)c1cccc([N+](=O)[O-])c1 103%, Oc1c(N=Nc2ccccn2)ccc2ccccc12 96.4%, O=C(Nc1nc2ccc(F)cc2s1)c1ccccn1 107%, CCc1cc(-c2[nH]ncc2-c2ccc3c(c2)OCO3)c(O)cc1O 97.7%, CCN(CC)CCNc1cc(C)nc2c1C(=O)C(=O)C=C2N1CCCCC1 101%, O=C(CN1CC[n+]2c(-c3cccs3)csc21)c1ccc(-c2ccccc2)cc1 56.9%, O=C(CSc1nnnn1-c1ccccc1)CC(=O)Nc1ccc(Cl)cc1 73.1%, COc1cc(C2NC(=O)NC(C)=C2C(C)=O)cc(OC)c1OC (stereo not given) 54.9%, Cc1cc(C)n(-c2nc3ccccc3c(=O)n2OCC#N)n1 109%, COc1ccc(C(=O)NNC(=O)Nc2ccc(Cl)cc2)cc1 91.6%, N#Cc1ccc(-n2c(-c3ccccc3)nnc2-c2ccccc2)cc1C#N 42.1%, Cn1c(-c2ccccc2)cnc1SCC(=O)N1CCCCC1 32%, O=C1NC(=S)S/C1=C\c1ccc(SCc2ccccc2)o1 91.8%, CCCCNS(=O)(=O)c1ccc2nc(SCC(=O)Nc3sccc3C#N)[nH]c2c1 65.5%, CC(NC(=O)C1CCCC1)C1CC2CCC1C2 (stereo not given) 96.5%, CCOC(=O)c1sc(N(Cc2ccccc2)C(=O)CCl)nc1C 28.7%, COc1ccc(CNC(=O)CCSCc2ccccc2C)cc1 49.7%, Clc1ccc(-c2nnc(C3CCCCC3)o2)cc1 70.8%, COc1ccc2nc(-n3c(O)c(C4=c5ccccc5=NC4=O)[nH]c3=S)sc2c1 93%

Source: PubChem BioAssay AID1578 (Sanford-Burnham Center for Chemical Genomics, 2009)
